Measured values reported in PubChem BioAssay.
Activity calls are given as the source filed them. Unless noted, no rule for the calls is given here.

Assays:
[1] = resazurin metabolic signal in HepG2 cells – cell-based, resazurin fluorescence, 24 h, PK04 Diversity Set, profiling panel (AID 1172); settings: HepG2 viability, higher = more signal
[2] = budding yeast growth changes without added modifier – OD600, strain BY4716, 24 h, basal condition, primary screen (AID 1173); settings: S. cerevisiae BY4716 growth, OD600, 24 h; higher = more signal, called active from +8 up or from −8 down
[3] = viability profiling in MM1S myeloma cells – cell-based, resazurin fluorescence, basal, 24 h, PK04 Diversity Set, profiling panel (AID 1174); settings: higher = more signal, called active from +8 up or from −8 down;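 also: MM1S multiple myeloma cell line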
[4] = target: Dihydroorotate dehydrogenase (quinone), mitochondrial (Plasmodium falciparum (isolate 3D7)) (UniProt Q08210); assay: inhibition of P. falciparum DHODH – biochemical, C-terminal His tag, absorbance 600 nm, primary screen (AID 1175); settings: PfDHODH enzyme, DCIP absorbance 600 nm; higher = more signal, called active from +8 up or from −8 down;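 also: recombinant parasite enzyme with a five histidine tag at its C terminus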
Chain of Dihydroorotate dehydrogenase (quinone), mitochondrial (Plasmodium falciparum (isolate 3D7)) (Q08210 whole entry, looked up): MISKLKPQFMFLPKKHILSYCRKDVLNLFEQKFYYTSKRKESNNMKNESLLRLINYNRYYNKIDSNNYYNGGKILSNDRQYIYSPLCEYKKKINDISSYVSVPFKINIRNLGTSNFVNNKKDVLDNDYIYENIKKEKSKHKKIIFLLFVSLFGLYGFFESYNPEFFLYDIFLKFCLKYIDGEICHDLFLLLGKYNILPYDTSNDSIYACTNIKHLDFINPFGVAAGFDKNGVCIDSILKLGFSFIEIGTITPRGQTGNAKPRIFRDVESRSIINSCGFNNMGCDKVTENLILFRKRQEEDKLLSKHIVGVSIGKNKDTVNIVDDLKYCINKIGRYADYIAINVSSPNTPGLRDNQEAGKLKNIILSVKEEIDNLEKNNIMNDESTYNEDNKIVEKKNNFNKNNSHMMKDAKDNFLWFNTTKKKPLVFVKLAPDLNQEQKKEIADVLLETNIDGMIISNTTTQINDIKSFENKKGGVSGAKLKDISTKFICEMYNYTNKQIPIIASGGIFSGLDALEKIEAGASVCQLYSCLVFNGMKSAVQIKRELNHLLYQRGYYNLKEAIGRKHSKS

[5] = inhibition of PAO1 biofilm formation – strain PAO1, LB-PBS medium, absorbance 600 nm, primary screen (AID 1176); settings: P. aeruginosa PAO1 growth/biofilm, A600, 12 h; higher = more signal
[6] = growth modulation of vineyard yeast isolate – strain RM11-1a, OD600, basal, 24 h, primary screen (AID 1177);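 also: cultures grown under basal conditions with no added stressor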; settings: S. cerevisiae RM11-1a growth, OD600, 24 h; higher = more signal, called active from +8 up or from −8 down
[7] = growth of efflux-deficient E. coli DRC39 – strain DRC39, OD650, 24 h, E. coli filamentation inducers, primary screen (AID 1178);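 also: growth measured as culture turbidity by optical density at 650 nm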; settings: E. coli DRC39 acrAB, higher = more signal, called active from +8 up or from −8 down
[8] = growth of efflux-deficient E. coli DRC39 – strain DRC39, OD650, 48 h, E. coli filamentation inducers, primary screen (AID 1179);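 also: screen aims at cell division blockers that make cells filament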; settings: E. coli DRC39 delta-acrAB growth, higher = more signal, called active from +8 up or from −8 down
[9] = viability profiling in RPMI8226 myeloma cells – cell-based, resazurin fluorescence, basal, 24 h, PK04 Diversity Set, profiling panel (AID 1180); settings: higher = more signal;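 also: RPMI8826 multiple myeloma cell line at 5000 cells per well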
[10] = target: E3 ubiquitin-protein ligase XIAP (Homo sapiens) (UniProt P98170); assay: small molecules binding XIAP protein – biophysical, small-molecule microarray, fluorescence 635 nm, primary screen (AID 1181); settings: higher = more signal;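 also: score merges 667 nm emission and signal to noise over triplicate slides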
Chain of E3 ubiquitin-protein ligase XIAP (Homo sapiens) (P98170 whole entry, looked up, the tested form may be a part): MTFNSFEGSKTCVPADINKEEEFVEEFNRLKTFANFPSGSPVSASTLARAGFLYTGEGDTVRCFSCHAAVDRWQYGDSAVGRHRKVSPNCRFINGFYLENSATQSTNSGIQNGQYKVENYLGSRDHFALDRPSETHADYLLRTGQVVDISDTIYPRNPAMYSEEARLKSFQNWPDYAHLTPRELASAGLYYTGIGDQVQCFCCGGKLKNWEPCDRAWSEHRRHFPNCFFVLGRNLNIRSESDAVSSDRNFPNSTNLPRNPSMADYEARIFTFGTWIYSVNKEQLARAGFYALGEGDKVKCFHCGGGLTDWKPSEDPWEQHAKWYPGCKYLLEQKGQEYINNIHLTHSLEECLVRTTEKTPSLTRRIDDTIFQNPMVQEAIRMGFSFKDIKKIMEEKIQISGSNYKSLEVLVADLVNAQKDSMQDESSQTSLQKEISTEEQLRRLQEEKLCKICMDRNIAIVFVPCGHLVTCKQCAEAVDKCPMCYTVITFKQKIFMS

[11] = test system: XIP peptide (Xip251-270) binding; assay: XIP fragment 251-270 binding compounds – biochemical, small-molecule microarray, fluorescence 635/667 nm, 0.1 µg/mL protein, primary screen (AID 1182); settings: fluorescent protein binding, 635 nm, higher = more signal, called active from +8 up or from −8 down
[12] = test system: XIP peptide (Xip251-270); assay: compounds binding XIP fragment 251-270 – biochemical, small-molecule microarray, fluorescence 635/667 nm, 0.5 µg/mL protein, primary screen (AID 1183); settings: fluorescence 635 nm, higher = more signal
[13] = blood-stage malaria parasite viability loss – strain 3D7, DAPI fluorescence, 100 nL, primary screen (AID 1184);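 also: parasites grown inside human red blood cells in medium with human serum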; settings: P. falciparum 3D7 growth, 3 d, higher = more signal
[14] = target: Homeobox protein Hox-A13 (Mus musculus) (UniProt Q62424); assay: disruptors of Hoxa13 oligonucleotide interaction – biochemical, fluorescence polarization, labeled oligonucleotide, primary screen (AID 1185); settings: Hoxa13:DNA binding, 15 min, higher = more signal, called active from +8 up or from −8 down
Chain of Homeobox protein Hox-A13 (Mus musculus) (Q62424 whole entry, looked up): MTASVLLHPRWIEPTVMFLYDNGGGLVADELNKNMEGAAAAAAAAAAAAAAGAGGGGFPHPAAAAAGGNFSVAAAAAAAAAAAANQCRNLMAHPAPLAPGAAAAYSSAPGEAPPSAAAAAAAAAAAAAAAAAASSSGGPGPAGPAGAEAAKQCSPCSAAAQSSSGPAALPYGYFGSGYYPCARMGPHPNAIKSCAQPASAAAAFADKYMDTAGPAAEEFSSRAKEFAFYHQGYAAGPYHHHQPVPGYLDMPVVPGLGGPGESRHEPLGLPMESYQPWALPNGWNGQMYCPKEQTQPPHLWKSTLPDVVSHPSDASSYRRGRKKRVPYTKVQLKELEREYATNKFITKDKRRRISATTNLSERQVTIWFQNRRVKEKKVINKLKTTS

[15] = blockers of DNA damage checkpoint Chk1 activation – imaging, HeLa, hydroxyurea, phospho-Chk1 antibody, percent positive cells, primary screen (AID 1186); settings: hydroxyurea-induced phospho-Chk1 immunofluorescence imaging, higher = more signal
[16] = blockers of DNA damage checkpoint Chk1 activation – imaging, HeLa, hydroxyurea, phospho-Chk1 nuclear intensity, primary screen (AID 1187); settings: hydroxyurea-induced phospho-Chk1 immunofluorescence imaging, higher = more signal

Compound | z-score [1] | z-score [2] | z-score [3] | composite z-score [4] | z-score [5] | z-score [6] | z-score [7] | z-score [8] | z-score [9] | composite z-score [10] | composite z-score [11] | composite z-score [12] | z-score [13] | z-score [14] | z-score [15] | z-score [16]
CCOC(=O)C[C@H]1[C@H](OC(=O)c2cc3ccccc3oc2=O)[C@@H](NC(=O)C2CCCCC2)c2cc(OCCCO)ccc2N1C(=O)Cc1ccc(OC)cc1 | -0.715 | 0.0323 (inactive) | -0.176 (inactive) | 0.427 (inactive) | -0.234 (inactive) | -0.0196 (inactive) | -0.825 (inactive) | -1.1 (inactive) | -0.986 | 0.214 | 0.0512 (inactive) | 0.0439 | -0.565 | -4.22 (inactive) | 0.521 (inactive) | -0.306 (inactive)
COc1ccc([Si](C)(C)[C@H]2[C@H](CCO)O[C@@]3(C(=O)N(Cc4ccc(N5CCOC5=O)cc4)c4ccccc43)[C@@H]2C)cc1 | -0.667 | 2.47 (inactive) | -2.66 (inactive) | 1.02 (inactive) | 2.02 (inactive) | 5.44 (inactive) | 1.32 (inactive) | 0.714 (inactive) | -2.06 | -0.0206 | 0.782 (inactive) | 0.666 | -2.76 | -2.76 (inactive) | -0.73 (inactive) | -0.713 (inactive)
C[C@H]1NC(=O)C([C@@H](C)OCc2ccccc2)NC(=O)[C@@]23C(=O)N[C@@H](Cc4ccccc4)C2[C@H](C)[C@@]2(C)O[C@H]2C3/C=C/C/C=C\CNC1=O (some centres undefined) | -0.588 | 0.481 (inactive) | 0.178 (inactive) | 0.369 (inactive) | 0.13 (inactive) | 0.787 (inactive) | 0.979 (inactive) | 0.545 (inactive) | 0.472 | -0.381 | -0.113 (inactive) | -0.417 | -2.93 | -6.74 (inactive) | 0.314 (inactive) | 0.451 (inactive)
Cc1ccccc1C(O)C1C=CC2C(=O)N(c3ccccc3)C(=O)C2N1Nc1ccccc1F (centres undefined) | -0.954 | -0.822 (inactive) | -1.08 (inactive) | 0.115 (inactive) | 1.07 (inactive) | 0.362 (inactive) | -0.274 (inactive) | -0.542 (inactive) | -1.01 | 0.202 | 1.5 (inactive) | 0.646 | 0.907 | -2.9 (inactive) | 1.27 (inactive) | 1.11 (inactive)
COC(=O)[C@@H]1N=C(c2ccc(OCCCO)cc2)O[C@@H]1c1ccccc1CN=[N+]=[N-] | 1.25 | -1.46 (inactive) | 0.55 (inactive) | -0.487 (inactive) | -0.636 (inactive) | 0.657 (inactive) | 0.0547 (inactive) | 0.396 (inactive) | 0.11 | 0.279 | 0.0222 (inactive) | 0.362 | -0.776 | -2.74 (inactive) | -0.196 (inactive) | -0.0701 (inactive)
O=C1OCCC=C[C@H]2OC34C=CCN(CCN5CCOCC5)C(=O)[C@H]3N(CCCO)C(=O)[C@@H]4C12 (some centres undefined) | -0.368 | -0.494 (inactive) | -0.525 (inactive) | 0.394 (inactive) | -0.481 (inactive) | 0.23 (inactive) | -0.418 (inactive) | -0.822 (inactive) | -0.62 | 0.0143 | 0.186 (inactive) | 0.0388 | -1.72 | -3.86 (inactive) | -0.46 (inactive) | -0.374 (inactive)
Cc1c(NC(=O)/C(C#N)=C/c2ccc(Cl)cc2)c(=O)n(-c2ccccc2)n1C | 0.244 | -0.429 (inactive) | 0.103 (inactive) | -2.14 (inactive) | 0.888 (inactive) | -0.704 (inactive) | 1.43 (inactive) | 1.5 (inactive) | -0.345 | -0.0871 | 0.773 (inactive) | 0.876 | 0.468 | -3.94 (inactive) | -0.0496 (inactive) | -0.246 (inactive)
COC(=O)C(CC#Cc1ccc2c(c1)[C@]1(C(=O)N2)[C@H](c2ccc(O)cc2)N2[C@H](c3ccccc3)[C@H](c3ccccc3)OC(=O)[C@H]2[C@@H]1C(=O)N1CCc2cc(OC)c(OC)cc2C1)C(=O)OC | 0.445 | 0.954 (inactive) | -0.938 (inactive) | -11.2 (active) | 0.573 (inactive) | 1.58 (inactive) | -0.158 (inactive) | -0.627 (inactive) | -4.12 | -0.117 | 1.78 (inactive) | 0.779 | -2.02 | -2.32 (inactive) | 0.323 (inactive) | 0.0329 (inactive)
COC(=O)[C@@]1(Cc2ccc(OC)cc2)[C@H]2c3cc(C(=O)N(C)C)n(Cc4ccsc4Br)c3C[C@H]2CN1C(=O)c1ccccc1 | -0.0214 | 1.52 (inactive) | -0.807 (inactive) | 0.184 (inactive) | 0.0539 (inactive) | 1.89 (inactive) | -0.656 (inactive) | -0.377 (inactive) | -0.907 | 0.452 | 0.197 (inactive) | 0.793 | -1.02 | -1.15 (inactive) | 0.0352 (inactive) | 0.984 (inactive)
